Screens (PubChem BioAssay)
A selection: hits, their analogues and other compounds. The true share with any hit is near 3.2%.
ClpP mod – qHTS Assay for Activators of ClpP; ATP-dependent Clp protease proteolytic subunit (Bacillus subtilis (strain 168)), P80244; purified B. subtilis ClpP, FRET peptide cleavage, 20 min; Potency, µM (doses to about 57.5 µM), inactives show at the top dose activity change, negative = active; hit rate 1.9% among 340,000; AID 651965, 2013; active means well fitted falling curve with a large enough effect; inconclusive means small, poorly fitted or top-dose-only effect; inactive means no such curve, though single readings can be large or run the other way; further: the source files actives as falling curves though it sought activators and does not explain the sign; nearly all actives have a fitted effect of over 65% in size
Target sequence (P80244 whole entry, looked up): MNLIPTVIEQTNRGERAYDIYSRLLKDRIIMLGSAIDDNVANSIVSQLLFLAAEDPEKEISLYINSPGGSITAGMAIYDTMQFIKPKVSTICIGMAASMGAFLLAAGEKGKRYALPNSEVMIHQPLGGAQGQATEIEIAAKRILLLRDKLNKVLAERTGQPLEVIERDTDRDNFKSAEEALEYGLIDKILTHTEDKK
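ClpP 10 microg/mL final, pH 8 Tris/KCl buffer with BSA, glycerol, Tween-20; compound pinned in; FRET-FV substrate; RT 20 min; Ex320/Em430; ΔFRET vs ADEP 5.8 microM, DMSO, no enzyme.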
GLP1R inv ag – acts as inverse agonist at human GLP-1 receptor | AID 624417 | Potency, µM (top dose mostly 38.3 µM), without a hit: at the highest dose activity change, negative = inhibition, hits mostly inhibitors | HEK293 GLP-1R CRE-luciferase, luminescence, 24 h; GLP-1R form is constitutively active | hit rate 1.6% among 410,000; further: on the % scale 0 is the no-effect control and ±100 the full control effect; nearly all actives have a fitted effect of over 55% in size
Target sequence (P43220 whole entry, looked up): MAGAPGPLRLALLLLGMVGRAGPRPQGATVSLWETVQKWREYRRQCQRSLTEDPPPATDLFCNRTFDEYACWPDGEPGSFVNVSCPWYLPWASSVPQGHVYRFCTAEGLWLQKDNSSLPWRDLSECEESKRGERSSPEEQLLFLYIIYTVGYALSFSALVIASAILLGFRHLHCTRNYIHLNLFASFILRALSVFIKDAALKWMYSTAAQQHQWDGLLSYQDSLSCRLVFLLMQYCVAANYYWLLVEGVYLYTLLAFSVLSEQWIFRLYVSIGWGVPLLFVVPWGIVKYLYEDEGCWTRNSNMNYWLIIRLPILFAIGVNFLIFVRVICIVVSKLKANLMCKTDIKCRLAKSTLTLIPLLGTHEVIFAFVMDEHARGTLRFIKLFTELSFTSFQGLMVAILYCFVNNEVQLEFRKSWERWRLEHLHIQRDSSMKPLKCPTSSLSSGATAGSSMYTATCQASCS
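Luminescence readout: a drop in cAMP-driven luciferase signal flags inverse agonism at a constitutively active GLP-1R stably expressed in HEK293. Compound exposure lasted 24 hr at 37 deg C, 5% CO2.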
HEK293 tox – cytotoxicity in counter-screen for GLP-1R inverse agonists; HEK293 cAMP-luciferase reporter cells, luminescence, 24 h; Potency, µM (series often up to 38.3 µM), for the others: top-dose activity change, negative = inhibition, most hits filed as inhibitors; hit rate 0.13% among 410,000;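 further: loss of luciferase light is scored as toxicity; on the % scale 0 is the no-effect control and ±100 the full control effect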
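A 23 nL compound transfer followed 12 hours of cell culture at 37 deg C; exposure then lasted 24 hr. Luciferase assay detection reagent was dispensed and plates read for luminescence after a 12 min room-temperature wait.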
GLP-1R agonist – activates the human GLP-1 receptor; Potency, µM (series often up to 45.6 µM), without a hit: at the highest dose activation, actives largely listed as activators; HEK293 GLP-1R CRE-luciferase, luminescence, 4-6 h; cells express a hypersensitive GLP-1R form; P43220; hit rate 0.007% among 380,000; further: % of control where 0% means no effect
An asterisk follows results filed as active; ? = inconclusive; . = no result given. Unless noted, the call rests on the fitted dose curve; in most records, active means well fitted curve in the direction sought with a large enough effect; inconclusive means small, poorly fitted or top-dose-only effect, or another doubt; inactive means no such curve, though single readings can be large; an effect the other way counts as inactive or inconclusive. Potency means the concentration at half of the fitted maximal effect.

SMILES	ClpP mod	GLP1R inv ag	HEK293 tox	GLP-1R agonist
Cc1ccccc1OCCn1c(CCNC(=O)C2CCCCC2)nc2ccccc21	2%	?	-13%	.
Cc1cc(Nc2ccc(C(=O)O)c(O)c2)n2ncnc2n1	-2%	-1%	14%	.
CNC(=S)NNC(=O)CCn1nc(C)c(Br)c1C	-3%	0%	-11%	-9%
Cc1cccc(C)c1NC(=O)c1sc(-n2nc(C)c(Cc3ccc4c(c3)OCO4)c2C)nc1C	-1%	10%	1%	.
Cc1ccc(C)c(NC(=O)Cn2cc(S(=O)(=O)NC(C)C)c(S(=O)(=O)NC(C)C)c2)c1	1%	-12%	-25%	.
Cc1ccc2oc(-c3ccc(NC(=O)c4cccnc4)cc3)nc2c1	51%	-9%	-22%	-32%
COc1ccccc1CNC(=O)c1ccc(NS(C)(=O)=O)cc1	-4%	1%	0%	-4%
CC1(C)Cc2c(C#N)c(SCCO)nc(N3CCOCC3)c2CO1	-2%	17%	-3%	15%
Cc1scc(C(=O)N/N=C/c2ccc(OCC(C)C)cc2)c1C	-1%	8.9µM*	2%	-4%
CC(=O)Oc1ccc(C(=O)Nc2ccc(C3(C#N)CCCC3)cc2)cc1	?	2.2µM*	-11%	-6%
Cc1cccn2c(=O)c(C(=O)N3CCN(c4ccccc4)CC3)cnc12	-7%	10%	-2%	.
NNC(=O)Cn1c(-c2nonc2N)nc2ccccc21	-2%	-22%	14%	2%
Cc1[nH]nc2c1-c1nc3ccccc3nc1C(C)(C)C2	14µM*	2%	4%	10%
O=C1c2cccc(Cl)c2C(=O)c2c1cccc2N1CCCC1	0%	6.3µM*	?	10%
CC(C)Oc1ccc(S(=O)(=O)N2CCOCC2)cc1NC(=O)Cc1ccsc1	-1%	6%	8%	16%
Cc1nn(-c2ccc(N3CCOCC3)nn2)c(C)c1CCC(=O)NCc1ccc(OC(C)C)cc1	-4%	4%	5%	.
CCCCCCc1cc2cc(S(=O)(=O)c3ccc(F)cc3)c(=O)oc2cc1O	28µM*	-13%	281%	-31%
Cc1cccc(C)c1NC(=O)CSc1nc(C)c(CC(=O)c2ccc(Br)cc2)c(C)c1C#N	28µM*	-12%	-16%	-12%
CCOC(=O)C1=C(C)NC2=C(C(=O)CC(C)(C)C2)C1c1cccc(C)n1 (centres undefined)	32µM*	-9%	86%	-2%
CCOC(=O)c1cccc(NC(=O)Cc2ccc(NC(=O)N3CCCCc4ccccc43)cc2)c1	-14%	?	-9%	.
CCCCC(=NCCc1c(C)[nH]c2ccccc12)C1=C(O)CC(c2ccccc2)CC1=O (centres undefined)	.	?	?	-2%
O=C(NC1CCCC1)c1ccccc1-c1ccccc1	32µM*	-10%	-2%	1%
Cc1cccc(CN(CC(=O)N/N=C/c2cccs2)S(=O)(=O)c2ccc(Cl)cc2)c1	-1%	8.9µM*	-19%	2%
CCC(CC)NCc1ccc2c(c1)c1ccccc1n2CC	-17%	4.5µM*	?	-5%
CC(C)C[C@@H](CN1CCCC1CN1C(=S)NC[C@@H]1Cc1ccc(O)cc1)N1C[C@H](Cc2ccc(O)cc2)N(CC2CCCCC2)C1=S (some centres undefined)	-4%	11µM*	?	-1%
SMILES	ClpP mod	GLP1R inv ag	HEK293 tox	GLP-1R agonist
COc1ccc2c(c1)[C@H]1[C@H](CO2)[C@H](c2ccccc2)[C@]2(C)C(=O)Nc3ccc(Br)cc3C(=O)N12	-11%	5.6µM*	24%	-5%
Fc1ccc(N/N=C/c2ccncc2)c(F)c1	22µM*	1.4µM*	-15%	10%
CN(C)c1cc(NC(=O)CNC(C)(C)C)c(O)c2c1C[C@@H]1C[C@H]3[C@H](N(C)C)C(=O)C(C(N)=O)=C(O)[C@@]3(O)C(=O)C1=C2O	.	.	.	0%
O=S(=O)(c1ccccc1)N1CCN(C(=S)Nc2ccc(F)cc2)CC1	20µM*	-3%	-11%	-7%
Cn1cc(CN(C(=O)Nc2ccc(Cl)c(Cl)c2)C2CCCCC2)c2ccccc21	0%	20%	2%	-1%
c1ccc(-c2csc(Nc3cccnc3)n2)nc1	-2%	3%	-19%	1%
Cc1ccc(C)c(CN2C(=O)c3ccccc3S(=O)c3ccc(C(=O)N4CCN(c5ccccc5F)CC4)cc32)c1 (centres undefined)	-2%	?	-2%	-1%
CCN1CCCC(Sc2nc3c([nH]2)c(=S)n(C)c(=O)n3C)C1 (centres undefined)	?	4.5µM*	?	0%
CCC(=O)c1ccc(OCC(=O)Nc2nc(-c3cccnc3)cs2)cc1	32µM*	0%	5%	-27%
Cc1ccc(-n2c(Cc3ccccc3)nnc2SCc2nc(-c3cccs3)no2)cc1	2%	10µM*	-6%	.
CCN(CC)CCCNC(=O)CCc1c(C)nc2c(c1C)c(=O)n(C)c(=O)n2C	4%	-4%	-5%	0%
Cc1ccc(NC(=O)C2CC(=O)N(Cc3ccccc3)C2)cc1S(=O)(=O)N1CCCCCC1 (centres undefined)	-3%	?	?	-3%
Cc1ccc2nc(CS)[nH]c2c1	10%	.	.	.
COc1ccc2oc(C(=O)Nc3nc4ccc(S(C)(=O)=O)cc4s3)c(C)c2c1	16µM*	21%	-1%	7%
CCOC(=O)c1cccc(NC(=O)c2ccc3nc(Cc4ccccc4)oc3c2)c1	-28%	?	-25%	.
Cc1ccnc(NC(=O)c2oc3ccccc3c2C)c1	.	11µM*	8%	0%
O=C(NC1CCCCCC1)c1cc2ccccc2oc1=O	.	?	-13%	19%
CCCc1nc(NCc2ccco2)c(C#N)c2c1COC(C)(C)C2	?	4%	11%	0%
Cn1c(=O)c2[nH]c(C3CCC3)nc2n(C)c1=O	-6%	11%	24%	1%
O=C1OCCC1Sc1nnc(-c2ccc(F)cc2)n1Cc1ccccc1 (centres undefined)	25µM*	8%	-14%	3%
CCC(C)(C)n1nnnc1C(c1cc2cc3c(cc2[nH]c1=O)OCO3)N1CCCCC1 (centres undefined)	14µM*	9%	109%	1%
Cc1csc(NC(=O)c2ccccc2O)n1	28µM*	6%	18%	4%
CC(C)Sc1nc2sc3c(c2c(=O)n1-c1ccccc1)CCCC3	-10%	-10%	2%	.
COc1cccc(C2CC(c3cccs3)=NN2C(=O)CSc2nc3ccccc3o2)c1OC (centres undefined)	8.9µM*	6%	3%	-8%
CCC(C)(C)C1CCC2(CC1)NC(=O)N(CC(=O)NC(C)CCc1ccccc1)C2=O (centres undefined)	-2%	3.5µM*	14%	6%
C=CCOC(=O)COc1ccc2c(C)c(C)c(=O)oc2c1C	16µM*	9%	-1%	27%
CCOc1ccccc1NC(=O)CCc1nc(-c2cccc(C)c2)no1	-1%	-16%	0%	.
O=C1CCC(/C=C/c2ccccc2)=NN1Cc1ccccc1Cl	-1%	10µM*	11%	1%
O=C(COc1ccccc1F)Nc1nnc(S(=O)(=O)N2CCCCCC2)s1	-3%	-12%	3%	.
